{"source": "the supplement of paper PMC8728848", "binders": {"B1": {"name": "CVN-E41G (protein)", "chain": "MHHHHHHENLYFQSGNFSQACYNSAIQGSVLTSTCIRTNGGYNTSSIDLNSVIGNVDGSLKWQGSNFIETCRNTQLAGSSELAAECKTRAQQFVSTKINLDDHIAAIDGTLKYE"}}, "experiment_in_all_cases": "glycan array binding signal (z-score within array); higher = stronger binding", "conditions_in_all_cases": "glycan notation: IUPAC condensed, linker removed; mutation: E41G", "key": {"Gal4S6S(b1-4)GlcNAc": {"target": "Gal4S6S(b1-4)GlcNAc", "procedure,_shortened": "(§1)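 The binding signal is a Z-score computed within each array. Data were drawn from 3228 arrays in the Consortium for Functional Glycomics database, restricted to those with a known protein sequence. Scores were averaged over arrays of the same protein sequence at different concentrations or buffers, and over linkers, and negative values can be taken as non-binding.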"}, "Gal6S(b1-4)Glc": {"target": "Gal6S(b1-4)Glc", "procedure,_shortened": "as §1"}, "[1]": {"target": "GalNAc(b1-3)Gal(a1-4)Gal(b1-4)GlcNAc", "procedure,_shortened": "as §1"}, "[2]": {"target": "GlcNAc(b1-2)[GlcNAc(b1-4)]Man(a1-3)[GlcNAc(b1-4)][GlcNAc(b1-2)Man(a1-6)]Man(b1-4)GlcNAc(b1-4)GlcNAc", "procedure,_shortened": "as §1"}, "[3]": {"target": "GlcNAc(b1-2)[GlcNAc(b1-6)]Man(a1-6)[GlcNAc(b1-2)Man(a1-3)]Man(b1-4)GlcNAc(b1-4)GlcNAc", "procedure,_shortened": "as §1"}, "[4]": {"target": "GlcNAc(b1-3)Gal(b1-4)GlcNAc(b1-2)Man(a1-3)[GlcNAc(b1-3)Gal(b1-4)GlcNAc(b1-2)Man(a1-6)]Man(b1-4)GlcNAc(b1-4)GlcNAc", "procedure,_shortened": "as §1"}, "[5]": {"target": "GlcNAc(b1-3)Gal(b1-4)GlcNAc(b1-3)Gal(b1-4)GlcNAc(b1-3)Gal(b1-4)GlcNAc(b1-3)Gal(b1-4)GlcNAc(b1-2)[GlcNAc(b1-3)Gal(b1-4)GlcNAc(b1-3)Gal(b1-4)GlcNAc(b1-3)Gal(b1-4)GlcNAc(b1-3)Gal(b1-4)GlcNAc(b1-6)]Man(a1-6)[GlcNAc(b1-3)Gal(b1-4)GlcNAc(b1-3)Gal(b1-4)GlcNAc(b1-3)Gal(b1-4)GlcNAc(b1-3)Gal(b1-4)GlcNAc(b1-2)Man(a1-3)]Man(b1-4)GlcNAc(b1-4)[Fuc(a1-6)]GlcNAc", "procedure,_shortened": "as §1"}, "[6]": {"target": "GlcNAc(b1-6)Gal(b1-4)GlcNAc", "procedure,_shortened": "as §1"}, "Kdn(a2-3)Gal(b1-4)GlcNAc": {"target": "Kdn(a2-3)Gal(b1-4)GlcNAc", "procedure,_shortened": "as §1"}, "[7]": {"target": "Man(a1-2)Man(a1-2)Man(a1-3)Man", "procedure,_shortened": "as §1"}, "[8]": {"target": "Man(a1-2)Man(a1-2)Man(a1-6)[Man(a1-3)]Man", "procedure,_shortened": "as §1"}, "Man(a1-2)Man(a1-3)Man": {"target": "Man(a1-2)Man(a1-3)Man", "procedure,_shortened": "as §1"}, "[9]": {"target": "Man(a1-2)Man(a1-3)[Man(a1-2)Man(a1-6)]Man", "procedure,_shortened": "as §1"}, "[10]": {"target": "Man(a1-2)Man(a1-3)[Man(a1-2)Man(a1-6)]Man(a1-6)[Man(a1-2)Man(a1-2)Man(a1-3)]Man", "procedure,_shortened": "as §1"}, "[11]": {"target": "Man(a1-2)Man(a1-3)[Man(a1-6)]Man(a1-6)[Man(a1-2)Man(a1-3)]Man(b1-4)GlcNAc(b1-4)GlcNAc", "procedure,_shortened": "as §1"}, "[12]": {"target": "Man(a1-2)Man(a1-6)[Man(a1-3)]Man(a1-6)[Man(a1-2)Man(a1-2)Man(a1-3)]Man", "procedure,_shortened": "as §1"}, "[13]": {"target": "Man(a1-2)Man(a1-6)[Man(a1-3)]Man(a1-6)[Man(a1-2)Man(a1-2)Man(a1-3)]Man(b1-4)GlcNAc(b1-4)GlcNAc", "procedure,_shortened": "as §1"}, "[14]": {"target": "Man(a1-3)[Man(a1-6)]Man(a1-6)[Man(a1-2)Man(a1-3)]Man(b1-4)GlcNAc(b1-4)GlcNAc", "procedure,_shortened": "as §1"}, "[15]": {"target": "Neu5Ac(a2-3)Gal(b1-3)GalNAc(b1-4)Gal(b1-4)Glc", "procedure,_shortened": "as §1"}, "[16]": {"target": "Neu5Ac(a2-3)Gal(b1-3)GlcNAc6S", "procedure,_shortened": "as §1"}, "[17]": {"target": "Neu5Ac(a2-3)Gal(b1-4)GlcNAc(b1-3)Gal(b1-4)GlcNAc(b1-3)[Neu5Ac(a2-3)Gal(b1-4)GlcNAc(b1-3)Gal(b1-4)GlcNAc(b1-6)]GalNAc", "procedure,_shortened": "as §1"}, "Neu5Ac(a2-6)Gal": {"target": "Neu5Ac(a2-6)Gal", "procedure,_shortened": "as §1"}, "[18]": {"target": "Neu5Ac(a2-6)Gal(b1-4)GlcNAc(b1-2)[Neu5Ac(a2-6)Gal(b1-4)GlcNAc(b1-6)]Man(a1-6)[Neu5Ac(a2-6)Gal(b1-4)GlcNAc(b1-2)Man(a1-3)][GlcNAc(b1-4)]Man(b1-4)GlcNAc(b1-4)GlcNAc", "procedure,_shortened": "as §1"}, "[19]": {"target": "Neu5Ac(a2-6)Gal(b1-4)GlcNAc(b1-3)Gal(b1-4)GlcNAc(b1-3)Gal(b1-4)GlcNAc(b1-2)Man(a1-3)[Neu5Ac(a2-6)Gal(b1-4)GlcNAc(b1-3)Gal(b1-4)GlcNAc(b1-3)Gal(b1-4)GlcNAc(b1-2)Man(a1-6)]GalNAc", "procedure,_shortened": "as §1"}, "[20]": {"target": "Neu5Ac(a2-6)Gal(b1-4)GlcNAc(b1-6)[Gal(b1-3)GlcNAc(b1-3)]Gal(b1-4)Glc", "procedure,_shortened": "as §1"}, "[21]": {"target": "Neu5Ac(a2-8)Neu5Ac(a2-8)Neu5Ac(a2-3)Gal(b1-4)Glc", "procedure,_shortened": "as §1"}, "[22]": {"target": "Neu5Gc(b2-6)Gal(b1-4)GlcNAc", "procedure,_shortened": "as §1"}}, "note": "About 410 targets per protein were measured; listed, in parts, are those with the strongest signals and a random draw of the rest.", "data": [{"binder": "B1", "values": [{"measurement": "glycan array binding signal (z-score)", "setting": "Gal4S6S(b1-4)GlcNAc", "result": -0.19}, {"measurement": "glycan array binding signal (z-score)", "setting": "Gal6S(b1-4)Glc", "result": -0.138}, {"measurement": "glycan array binding signal (z-score)", "setting": "[1]", "result": -0.154}, {"measurement": "glycan array binding signal (z-score)", "setting": "[2]", "result": -0.148}, {"measurement": "glycan array binding signal (z-score)", "setting": "[3]", "result": -0.145}, {"measurement": "glycan array binding signal (z-score)", "setting": "[4]", "result": -0.152}, {"measurement": "glycan array binding signal (z-score)", "setting": "[5]", "result": -0.123}, {"measurement": "glycan array binding signal (z-score)", "setting": "[6]", "result": -0.121}, {"measurement": "glycan array binding signal (z-score)", "setting": "Kdn(a2-3)Gal(b1-4)GlcNAc", "result": -0.154}, {"measurement": "glycan array binding signal (z-score)", "setting": "[7]", "result": 7.32}, {"measurement": "glycan array binding signal (z-score)", "setting": "[8]", "result": 9.78}, {"measurement": "glycan array binding signal (z-score)", "setting": "Man(a1-2)Man(a1-3)Man", "result": 5.5}, {"measurement": "glycan array binding signal (z-score)", "setting": "[9]", "result": 8.72}, {"measurement": "glycan array binding signal (z-score)", "setting": "[10]", "result": 11}, {"measurement": "glycan array binding signal (z-score)", "setting": "[11]", "result": 6.59}, {"measurement": "glycan array binding signal (z-score)", "setting": "[12]", "result": 8.16}, {"measurement": "glycan array binding signal (z-score)", "setting": "[13]", "result": 8.78}, {"measurement": "glycan array binding signal (z-score)", "setting": "[14]", "result": 4}, {"measurement": "glycan array binding signal (z-score)", "setting": "[15]", "result": -0.111}, {"measurement": "glycan array binding signal (z-score)", "setting": "[16]", "result": -0.165}, {"measurement": "glycan array binding signal (z-score)", "setting": "[17]", "result": -0.126}, {"measurement": "glycan array binding signal (z-score)", "setting": "Neu5Ac(a2-6)Gal", "result": -0.168}, {"measurement": "glycan array binding signal (z-score)", "setting": "[18]", "result": -0.139}, {"measurement": "glycan array binding signal (z-score)", "setting": "[19]", "result": -0.112}, {"measurement": "glycan array binding signal (z-score)", "setting": "[20]", "result": -0.167}, {"measurement": "glycan array binding signal (z-score)", "setting": "[21]", "result": -0.173}, {"measurement": "glycan array binding signal (z-score)", "setting": "[22]", "result": -0.155}]}]}
